Assay results as given in ChEMBL document CHEMBL3988442, “University of Dundee, Small-Polar-MMV Screening Library” (2021).

What was measured:
[1] = biological target: T1, Aspartate--tRNA(Asp/Asn) ligase (Mycobacterium tuberculosis (strain ATCC 25618 / H37Rv)) (UniProt P9WFW3); assay: Assay for Asp RNA synthetase-1 from Mycobacterium tuberculosis; assay type: functional; parameters: scale not given: direction of the effect not stated beside the values; conditions: 30 µM; also: in the data most compounds retested in dose-response had high values
T1 sequence (whole entry): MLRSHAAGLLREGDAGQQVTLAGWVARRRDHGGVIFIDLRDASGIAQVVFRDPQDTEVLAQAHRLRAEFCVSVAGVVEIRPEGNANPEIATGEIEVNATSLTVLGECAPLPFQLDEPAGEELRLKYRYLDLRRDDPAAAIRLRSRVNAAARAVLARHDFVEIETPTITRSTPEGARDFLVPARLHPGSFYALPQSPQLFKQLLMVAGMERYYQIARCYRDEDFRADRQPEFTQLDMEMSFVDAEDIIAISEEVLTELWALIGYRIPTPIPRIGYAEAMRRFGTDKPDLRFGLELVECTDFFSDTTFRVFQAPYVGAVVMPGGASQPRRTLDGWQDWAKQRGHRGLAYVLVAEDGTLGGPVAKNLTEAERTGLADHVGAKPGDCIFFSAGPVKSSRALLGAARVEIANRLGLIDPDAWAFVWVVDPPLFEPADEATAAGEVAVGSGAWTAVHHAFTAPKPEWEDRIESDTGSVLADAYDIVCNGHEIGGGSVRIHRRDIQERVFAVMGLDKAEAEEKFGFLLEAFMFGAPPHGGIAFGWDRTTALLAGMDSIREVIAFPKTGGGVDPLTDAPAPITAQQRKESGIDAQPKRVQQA

[2] = biological target: Shiga toxin 2 (Escherichia coli O157:H7) (UniProt P09385+P09386); assay: E. coli 0.157:H7 Shiga Toxin SOP - stx2 screening assay; assay type: functional; parameters: scale not given: direction of the effect not stated beside the values; conditions: 30 µM

| Compound | Percent Effect [1] [%] | Percent Effect [2] [%] |
| --- | --- | --- |
| Cc1noc(Cl)c1CCC(=O)N1CCc2sccc2C1 | -1.63 | 18.9 |
| Cn1ccnc1CN(CCCO)C1CCCc2ccccc21 (centres undefined) | 3.32 | 8.83 |
| N#Cc1cc(NS(=O)(=O)c2ccc(C(=O)O)cc2F)ccc1F | 2.89 | 9.05 |
| OC1CCN(Cc2c(C3CCCNC3)[nH]c3ncccc23)CC1 (centres undefined) | 7.49 | -0.778 |
| CC(c1nc(C2CC2)no1)N1CCN(c2ccc(C#N)cn2)CC1 (centres undefined) | -0.15 | -13.8 |
| OC[C@H]1CC[C@]2(CC1)CN(Cc1ccccc1F)Cc1ccccc1O2 | -2.81 | 20.1 |
| CN(C)C(=O)Cc1nc(CN2CCCCC2Cn2cccn2)cs1 (centres undefined) | 2.64 | -25.1 |
| Cc1cc(C)c(CNC(=O)NCc2ccc3c(c2)CCC3)c(=O)[nH]1 | -4.97 | 32.4 |
| O=C1NCCN1C1CCN(CCc2cccs2)CC1 | -0.519 | 4.4 |
| Cn1cccc1C(=O)N1CCc2ncnc(C3CC3)c2CC1 | 0.574 | -1.81 |
| CN(Cc1ccccn1)C1CC2(CCN(Cc3cccnc3)CC2)C1 | -2.75 | -14.8 |
| Cc1nc(N2CCCC2)nc2c1CN(C(=O)N1CCOCC1)CC2 | 0.478 | -3.98 |
| Cc1ccc(C(=O)N2C[C@@H](OCC3CCOCC3)[C@H]3OCCC[C@H]32)o1 | -0.93 | -15.3 |
| Cc1nc(Nc2nccs2)cc(C2CCCN2C2CCOCC2)n1 (centres undefined) | -3.08 | 3.58 |
| O=C(NCCNc1ccc(C(F)(F)F)cn1)c1ccc(Br)cc1F | -0.778 | 38.5 |
| Cc1ncsc1CN1C[C@@H]2COC[C@]2(C(=O)NCC2CC2)C1 | 0.838 | -13.5 |
| CC(C)c1cnc(CNc2c(F)cccc2-n2cccn2)o1 | -0.919 | 9.22 |
| NC(=O)C1CN(C(=O)Nc2ccccc2SC(F)(F)F)CCO1 (centres undefined) | -5.1 | -11.7 |
| CN(C)C(=O)CN1C(=O)CCC12CCN(Cc1cccn1C)CC2 | 4.89 | 0.848 |
| CCOc1ccc(NC(=O)NCc2csc(NC)n2)cc1C | -0.262 | -26.6 |
| COC[C@H]1CCC[C@]12CN(C(=O)NCc1ccccc1)CCO2 | -3.75 | -17.2 |
| Cn1nnc2cc(C(=O)N3CCCC3Cc3ccccc3)ccc21 (centres undefined) | 2.04 | -54.6 |
| CC(=O)N1CCCCC1c1cc(C(=O)N2CCOCC2)[nH]n1 (centres undefined) | -0.551 | 15.2 |
| CC(NC(=O)NCCN1CCCCCC1=O)c1nncn1C (centres undefined) | -7.63 | -18.6 |
| Cc1oc(C)c(C(=O)NCc2ccccn2)c1C | -4.72 | 26.9 |
| CN(Cc1ccc2c(c1)OCO2)Cc1nc2c(cnn2C)c(=O)[nH]1 | -0.843 | 27.6 |

| Compound | Percent Effect [1] [%] | Percent Effect [2] [%] |
| --- | --- | --- |
| O=C(CC1CC1)NCc1cc(=O)n2c(n1)CN(Cc1ccoc1)CCC2 | -2.64 | -17 |
| CC(C)(C)C(O)CN1CCN(C(=O)c2cccc3[nH]ncc23)CC1 (centres undefined) | -5.46 | -5.59 |
| Cc1cnn(CC(C)NCc2nc(-c3cccnc3)no2)c1 (centres undefined) | 1 | -15.5 |
| COc1ccc(C2SC(C)=Nc3c2c(=O)[nH]n3C2CCCCC2)cc1O (centres undefined) | 3.89 | -40 |
| COCC(=O)N1CC[C@H]2C[C@H](C)O[C@@H]2C1 | -2.9 | 3.29 |
| Cc1ccccc1C1CCCN1C(=O)CN1CC2(CCNCC2)OC1=O (centres undefined) | 3.25 | 2.84 |
| CN1[C@H](Cn2cncn2)C[C@@H]2CN(Cc3cccc(C#N)c3)CC[C@@H]21 | 0.0985 | -24.3 |
| Cn1ncc2c1CCCC2NCc1ccc(Cl)s1 (centres undefined) | -3.2 | 28.8 |
| CNc1cncc(C2CCCN2C(=O)c2ccc3oc(C)cc3c2)n1 (centres undefined) | 0.779 | -4.12 |
| CN(Cc1nc(C2CC2)no1)C1CCCN(c2cccnn2)C1 (centres undefined) | -4.8 | 0.986 |
| CS(=O)(=O)N1CCCN(C(=O)c2ccc(Cn3ccccc3=O)o2)CC1 | 1.66 | 25 |
| NC(=O)c1cc(C2CCCN(CCc3ccccn3)C2)n[nH]1 (centres undefined) | -0.833 | -5.89 |
| Cc1ccc(S(=O)(=O)NC(=O)c2cccc3c2OCCO3)c(C)c1 | -3.08 | -9.09 |
| CCn1ncc2c1C(COC)CN(Cc1ccc(OC)cc1)C2 (centres undefined) | -4.44 | -3.46 |
| Cn1c(C(F)(F)F)nn(CCNC(=O)c2cnc3ccccc3n2)c1=O | -7.1 | -21.4 |
| CCN1CCCC(CNC(=O)C2(c3cccc(Cl)c3)CC2)C1 (centres undefined) | 4.29 | -31.2 |
| CN(C)C(=O)CC1CC2(CCN(c3ncccn3)CC2)c2ccccc21 (centres undefined) | 2.97 | -6.02 |
| COc1ccc(C2CCCN2C(=O)CCNc2ncccn2)cc1 (centres undefined) | 5.17 | -17 |
| CC(C)c1nc(CN(C)CC2CCN(CCO)CC2)no1 | 3.25 | -7.83 |
| Cn1cc(C(=O)NC[C@@H]2OC[C@H]3CN(Cc4ccco4)CC[C@H]32)cn1 | -0.729 | -33.5 |
| CCc1nc2n(n1)CC(NCc1noc(-c3ccccc3)n1)CC2 (centres undefined) | -2.95 | -17.9 |
| COc1cccc(C(=O)Nc2cc(CC(C)C)nn2C)c1 | -7.31 | 12 |
| Cc1cccn2c(=O)cc(OC(=O)c3ccccc3)nc12 | -3.21 | -13.3 |
| Cc1nc(CN2CCCC2c2nc(C(C)C)no2)cs1 (centres undefined) | -4.9 | 12.9 |
| CCOc1cccc(C(C)NC(=O)N2CCC(C(N)=O)CC2)c1 (centres undefined) | -2 | 11.2 |
| Cc1cc(C)n(C2CN(CC(O)COc3ccc(F)cc3)C2)n1 (centres undefined) | -0.121 | 19.1 |

| Compound | Percent Effect [1] [%] | Percent Effect [2] [%] |
| --- | --- | --- |
| CC(C)CN1CCC(NC(=O)c2ccc(F)cc2I)CC1 | -2.95 | -20.7 |
| CN(Cc1ccc(Cl)s1)C(=O)c1cccc(OCC(N)=O)c1 | -2.2 | 0.368 |
| COCCCn1ccnc1-c1cnc(OC)nc1 | 2 | -0.356 |
| Cc1ccc(F)c(-n2nnc(C(=O)O)c2-c2ccncc2)c1 | 6.35 | -7.89 |
| Cc1cccnc1C(=O)N1CCCC(c2[nH]ncc2S(C)(=O)=O)C1 (centres undefined) | 3.25 | 15.7 |
| CCN1CC2(CCC1=O)CCN(C(=O)c1ccc(Cl)cc1O)CC2 | -1.67 | -16.7 |
| Cc1nc(C)n(CC2CN(Cc3cccc(C#N)c3)CCO2)n1 (centres undefined) | 3.11 | 20.9 |
| CN(C)c1ccc(C(=O)N2CCN(Cc3cscn3)CC2)cc1F | 5.95 | -20.8 |
| CCCN(CC(=O)NC)C(=O)c1ccc(-c2ccsc2)nc1C | -3.29 | -2.59 |
| COc1ncccc1CNc1cc(N2CCCC2CO)ncn1 (centres undefined) | -0.88 | -26.2 |
| Cc1ccccc1S(=O)(=O)N1CCCCC1c1ccn[nH]1 (centres undefined) | 0.632 | 35.1 |
| Cc1noc(CN(Cc2ccc3c(c2)OCO3)Cc2ccc(C)o2)n1 | 13.9 | 29 |
| O=C(c1ccoc1)N1CCCn2cnc(COCC3CC3)c2C1 | -5.91 | -6.53 |
| COc1cccc(N2CCN(C(=O)C(O)c3cccc(Cl)c3)CC2=O)c1 (centres undefined) | 0.569 | -24.2 |
| COc1ccccc1CC(=O)N1CC[C@@]2(CCCO2)[C@@H](OC)C1 | 4.54 | 52.7 |
| CNc1cc(CCNC(=O)c2cccnc2)nc(-c2ccncc2)n1 | -1.03 | 2.08 |
| O=C(NCCn1ccnc1)c1ccn(-c2cccc(F)c2)n1 | 5.59 | 0.0864 |
| CCc1nc(CN2CCCC(NCc3cc(C)no3)C2)no1 (centres undefined) | 3.46 | 9.82 |
| Cc1nc(CNCC2CCCN2c2cccnn2)no1 (centres undefined) | -2.08 | -15.8 |
| Cc1nc(-c2nnc[nH]2)sc1C(=O)N(Cc1cccnc1)C1CC1 | -2.72 | 7.27 |
| Cc1cc(NCc2cccnc2)n2nc(C)cc2n1 | -2.06 | 13.8 |
| CC(NC(=O)COc1nc(C(C)(C)C)no1)c1ccco1 (centres undefined) | -2.04 | 16.4 |
| COc1cccc(C2CCCN2Cc2nc3c(cnn3C)c(=O)[nH]2)c1 (centres undefined) | -4.03 | -6.96 |
| CNC(=O)CSc1nc2c(cnn2Cc2ccc(F)cc2)c(=O)[nH]1 | -1.18 | -8.43 |
| Cc1cc(C)n(C2CCCN(C(=O)c3cccc4[nH]ncc34)C2)n1 (centres undefined) | 7.59 | -6.75 |
| COc1cc(C)ccc1OCCC(=O)N1CCCC1Cn1cccn1 (centres undefined) | 2 | 12.8 |

| Compound | Percent Effect [1] [%] | Percent Effect [2] [%] |
| --- | --- | --- |
| CCCC(=O)N1CCC2(CC1)CC(NC(C)=O)c1ccccc1O2 (centres undefined) | -5.26 | -24.9 |
| Cc1ncsc1C(=O)N1CCCN(Cc2cscn2)CC1 | 1.47 | 16.9 |
| Cc1cnn(CC2CCCN2C(=O)c2ccc3[nH]nnc3c2)c1 (centres undefined) | -3.83 | -49.7 |
| Cc1ccc(C2CSCCN2C(=O)c2ccc(C(N)=O)cc2)o1 (centres undefined) | -1.11 | 8.19 |
| Cc1cc(C(=O)N2CCC3(CCCN(CC4CC4)C3=O)C2)c(C)n1C (centres undefined) | -1.12 | -7.28 |
| Cc1cc(NC(=O)NCc2cccnc2OC(C)C)n(C)n1 | 5.63 | -9.92 |
| CC(=O)NCCC(=O)NCc1cccnc1-n1cnc2ccccc21 | -1.62 | -2.41 |
| Cc1c[nH]nc1C1CCCCN1C(=O)Cn1cc(Cl)cn1 (centres undefined) | 4.25 | 10.4 |
| CNC(=O)C1(CCCc2ccncc2)CCCN1 (centres undefined) | 4.78 | 1.85 |
| Cn1cc(CNC2CCCN(Cc3noc(C4CC4)n3)C2)cn1 (centres undefined) | -1.26 | 24.8 |
| CC(C)COCC(NC(=O)c1cccnc1)c1ccco1 (centres undefined) | 2.37 | 21 |
| O=C(c1cccc(N2CCCC2=O)c1)N1CCCC(n2cncn2)C1 (centres undefined) | -4.55 | 17.8 |
| C=C(C)CN(Cc1cccc(O)c1)C1CCC(O)CC1 (centres undefined) | 5.8 | 18.1 |
| CN(C)c1nc2c(c(=O)[nH]1)CCN(C(=O)c1cccc3nccnc13)C2 | 4.01 | -35 |
| CCn1cc(N)c(C(=O)NCc2cnn(C)c2)n1 | -1.99 | -25.8 |
| CS(=O)(=O)N1CCC(NC(=O)COc2ccc(Cl)c(Cl)c2)CC1 | 1.23 | -20.3 |
| CCC1(CC)Cc2ccccc2-c2nc(CN(C)C)nc(O)c21 | 8.36 | -1.34 |
| Cc1ccsc1C(=O)N1CC(C(=O)NCC2CC2)C2(CCOCC2)C1 (centres undefined) | 8.9 | -7.68 |
| CCOCCCn1c(NC(=O)c2scnc2C)nc2ccccc21 | -5.62 | -30.2 |
| CN(Cc1cn2c(n1)CN(C(=O)CC1CC1)CC2)Cc1ccco1 | -0.868 | -5.93 |
| Cc1ccc(CNC(C)c2ccc3[nH]c(=O)[nH]c3c2)s1 (centres undefined) | 1.6 | -1.3 |
| Cc1nc(CN2CCC3(CCN(c4ncc(F)cn4)C3)C2=O)cs1 (centres undefined) | 7.33 | -9.92 |
| COCC1COCCC12CCN(C(=O)CCOc1ccccc1)CC2 (centres undefined) | 1.23 | 0.928 |
| CC(NC(=O)NCC1(N2CCCCC2)CCCCC1)c1nncn1C (centres undefined) | -4.55 | 27.5 |
